A selection: hits, their analogues and other compounds. The true share with any hit is near 9.2%.
Rab9 promoter act = qHTS Assay for Rab9 Promoter Activators | Potency, µM (doses to about 9.22 µM), inactives show at the top dose activation, negative = inhibition, hits mostly activators | Huh7 Rab9 promoter-luciferase reporter, luminescence, 24 h | hit rate 2.8% among 320,000; note: % of control where 0% means no effect; nearly all actives have a fitted effect of over 60% in size
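Cells were plated at 1500 per well in reduced-serum medium with 10% FBS and left 2 h. Compound in DMSO was then added for 24 h at 37 °C. Reporter signal was read by luminescence after 10 min with luciferase detection reagent.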
SMN2 splice up = qHTS Assay for Enhancers of SMN2 Splice Variant Expression | HEK293 SMN2-luciferase splicing reporter, luminescence, 30-36 h | Potency, µM (highest dose often 46.1 µM), without a hit: at the top dose activity change, positive = activation, most hits filed as activators | hit rate 2.8% among 210,000 | AID 1458, 2008; note: % of control where 0% means no effect; nearly all actives have a fitted effect of over 55% in size
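HEK293 cells carry an SMN2 […]–luciferase reporter in which exon 7 inclusion puts luciferase in frame. Cells were plated 10-12 h before compound addition, then incubated 30-36 h at 37C. ONE-Glo luminescence was read; sodium butyrate at 4.5 mM final served as control.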
FLuc modulator = qHTS profiling assay for firefly luciferase inhibitor/activator using purifed enzyme and Km concentrations of substrates (counterscreen for miR-21 project); hit rate 6.9% among 360,000; purified FLuc, Km substrates, luminescence inhibition; Potency, µM (highest dose often 57.5 µM), without a hit: at the top dose activity change, negative = inhibition, actives largely listed as inhibitors; Luciferin 4-monooxygenase (Photinus pyralis), P08659;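 note: plate controls were vehicle for no effect and reference inhibitor for full effect; nearly all actives have a fitted effect of over 55% in size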
Target sequence (P08659 whole entry, looked up): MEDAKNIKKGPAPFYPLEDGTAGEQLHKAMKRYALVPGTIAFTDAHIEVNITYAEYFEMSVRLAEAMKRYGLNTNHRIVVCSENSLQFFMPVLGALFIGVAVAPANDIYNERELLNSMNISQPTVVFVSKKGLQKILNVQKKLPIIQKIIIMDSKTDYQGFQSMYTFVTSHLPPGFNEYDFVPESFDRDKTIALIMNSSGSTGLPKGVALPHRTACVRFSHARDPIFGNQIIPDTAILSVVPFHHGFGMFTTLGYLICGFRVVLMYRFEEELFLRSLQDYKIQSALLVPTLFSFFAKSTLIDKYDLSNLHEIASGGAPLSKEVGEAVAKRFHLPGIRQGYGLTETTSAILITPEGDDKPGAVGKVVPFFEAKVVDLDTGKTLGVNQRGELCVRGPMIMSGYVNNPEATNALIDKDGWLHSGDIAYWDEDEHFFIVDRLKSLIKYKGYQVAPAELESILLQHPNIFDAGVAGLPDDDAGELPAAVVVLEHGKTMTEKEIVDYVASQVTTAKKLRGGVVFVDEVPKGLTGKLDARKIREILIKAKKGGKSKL
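Purified P. pyralis luciferase, 10 nM final, with Km-level 10 uM D-luciferin and 10 uM ATP in 50 mM Tris acetate pH 7.5, 10 mM Mg acetate, 0.01% Tween-20, 0.05% BSA; 6-point qHTS titration about 60 µM downward; luminescence read.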
ELG1 DNA repair = qHTS screen for small molecules that inhibit ELG1-dependent DNA repair in human embryonic kidney (HEK293T) cells expressing luciferase-tagged ELG1; hit rate 2.3% among 330,000; Potency, µM (top dose mostly 46.1 µM), for the others: at the highest dose activity change, negative = inhibition, most hits filed as inhibitors; HEK293T ELG1-luciferase reporter, luminescence, 16 h; DNA damage induced by 5-fluorouridine; AID 504467, 2011; note: % is set by controls: 0 for no effect and ±100 for the full control effect; nearly all actives have a fitted effect of over 55% in size
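DMSO vehicle served as the neutral condition. Each well held 2,000 cells given 5-fluorouridine plus compound; after 16 hr at 37 °C/5% CO2, ONE-Glo was added and luciferase measured 30 min later.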
NPC1 promoter act = qHTS Assay for NPC1 Promoter Activators; Huh7 NPC1 promoter luciferase reporter, 24 h; Potency, µM (series often up to 9.22 µM), inactives show top-dose activation, actives largely listed as activators; hit rate 2.4% among 320,000; note: % of control where 0% means no effect; nearly all actives have a fitted effect of over 60% in size
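Luminescence from an NPC1 promoter-driven luciferase reporter in stably transfected Huh7 cells was measured after 24 h compound treatment at 37 °C, followed by 10 min ambient incubation with luciferase detection reagent.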
ELG1 genotoxic = qHTS screen for small molecules that induce genotoxicity in human embryonic kidney (HEK293T) cells expressing luciferase-tagged ELG1. HEK293T ELG1-luciferase reporter, luminescence, 16 h. Potency, µM (doses to about 46 µM), without a hit: top-dose activity change, positive = activation, most hits filed as activators. hit rate 1.3% among 330,000; note: % of control where 0% means no effect; nearly all actives have a fitted effect of over 60% in size
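DMSO vehicle served as control against compound-treated ELG1-luciferase HEK293T cells; exposure lasted 16 hr at 37 °C and 5% CO2, followed by ONE-Glo luminescence detection after 30 min.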
The depositor's hits bear a star; u = inconclusive; x = no result given. Calls come from the whole dose curve; as a rule, active = well fitted curve in the direction sought with a large enough effect; inconclusive = small, poorly fitted or top-dose-only effect, or another doubt; inactive = no such curve, though single readings can be large; an effect the other way counts as inactive or inconclusive. Potency is the fitted concentration of half-maximal effect.

SMILES	Rab9 promoter act	SMN2 splice up	FLuc modulator	ELG1 DNA repair	NPC1 promoter act	ELG1 genotoxic
Cn1c(CO)cnc1S(=O)(=O)Cc1c(Cl)cccc1Cl	-4%	x	-3%	1%	1%	-1%
Cc1c(-c2ccccc2)oc2c(C(=O)N3CCN(c4ccc([N+](=O)[O-])cc4)CC3)cccc2c1=O	0%	-32%	-3%	3.3µM*	15%	-4%
CCOC(=O)CSc1nc2ccc(N)cc2s1	0%	4%	19µM*	5%	-2%	8%
O=c1c(-c2ccc3c(c2)OCCO3)coc2cc(O)cc(O)c12	u	6.3µM*	4.8µM*	u	1.8µM*	2.5µM*
CC(/C=N/NC(=O)c1nn(C)c(C)c1Br)=C\c1ccccc1	3.5µM*	x	1.9µM*	u	u	u
O=C(Nc1ccc(Cl)cc1)N1CCc2ccccc2C1	3%	x	u	2%	-1%	-4%
CC(C)(C)C(=O)Cn1c(=O)n(-c2ccc(Cl)cc2)c(=O)c2c3c(sc21)CCCC3	x	-1%	4%	x	x	x
O=C(Nc1cccc(F)c1)N1CCC(c2ccccc2)CC1	29%	x	u	u	u	u
COc1ccc(-c2nnc(SCC(=O)Nc3ccccc3OC)o2)cc1	1.6µM*	11µM*	27µM*	u	2.8µM*	u
C=CCn1c(NCc2ccccc2O)nc2ccccc21	7%	x	u	u	23%	6%
CCOc1ccc(-c2nnn(CCC(=O)O)n2)cc1OC	0%	16%	-2%	-14%	-2%	-2%
COCCn1c(C)cc(O)c(C(c2ccccc2OC)N2CCCCC2)c1=O (centres undefined)	x	x	-1%	x	x	x
Cc1ccc(CSCc2nnc(SCC(=O)N3CCN(c4ccccc4)CC3)n2C)cc1	2%	-46%	-2%	23µM*	2%	-20%
COc1ccccc1C1N=C(c2ccccc2C)NO1 (centres undefined)	u	x	8.5µM*	u	21%	10µM*
O=S(=O)(NCCc1csc2nc(-c3ccc(Cl)cc3)nn12)c1cccs1	x	x	-15%	x	x	x
Cc1ccc(CC(C(=O)O)C(C)C(=O)Nc2ccc(F)cc2)cc1 (centres undefined)	1%	x	0%	-4%	-3%	-1%
O=C(COc1ccc2c(c1)CCC2)NCc1cccc(Cl)c1	-4%	x	-9%	10%	-3%	-3%
O=C(/C=C/NNC(=O)c1ccccc1O)c1ccccc1	14%	x	19µM*	-7%	18%	4%
Cc1ccc(NC(=O)Cc2nc(-c3c[nH]c(C(=O)N4CCCC4)c3)cs2)c(C)c1	-4%	x	-3%	16µM*	2%	-6%
Cc1ccsc1/C=N/Nc1nc(=O)[nH]nc1C	2.8µM*	18µM*	u	u	u	u
COc1ccccc1Nc1nnc(SCc2nnc(-c3cc(OC)c(OC)c(OC)c3)o2)s1	-1%	-4%	0%	6.5µM*	-3%	-1%
COc1ccc(Cl)cc1C(=O)NC(C)C	-2%	9%	-1%	-11%	-4%	0%
O=C(N/N=C/c1ccc(F)cc1)c1cccc(NC(=O)c2ccccc2Cl)c1	6%	x	9.5µM*	0%	0%	2%
Cc1ccc([N+](=O)[O-])cc1NC(=O)CCc1ccccc1	0%	-4%	-3%	7%	-6%	0%
CC(C)c1ccc(NC(=O)CSC2=Nc3ccccc3C3=NC(CC(=O)NCc4ccco4)C(=O)N23)cc1 (centres undefined)	x	x	-8%	x	x	x
O=c1c(NCc2cccs2)nccn1-c1ccc(F)cc1	x	x	-15%	x	x	x
